For assay [1], the system named is Proto-oncogene tyrosine-protein kinase receptor Ret (Homo sapiens), P07949 [Y791F]. The note with it: at 1 µM.
Assay [2] addresses Macrophage-stimulating protein receptor (Homo sapiens) (UniProt Q04912). The note with it: at 0.1 µM.
For assay [3] the target is unchanged. The note with it: at 1 µM.
Assay [4] deals with Proto-oncogene tyrosine-protein kinase ROS (Homo sapiens) (UniProt P08922). The note with it: at 0.1 µM.
The target is the same in assay [5]. The note with it: at 1 µM.
Assay [6] addresses Proto-oncogene tyrosine-protein kinase Src (Homo sapiens) (UniProt P12931). The note with it: at 0.1 µM.
For assay [7] the target is unchanged. The following applies: at 1 µM.
Assay [8] has as its target Tyrosine-protein kinase Srms (Homo sapiens) (UniProt Q9H3Y6). The following applies: at 0.1 µM.
Assay [9] shares this target. The following applies: at 1 µM.
Assay [10] concerns the target Tyrosine-protein kinase SYK (Homo sapiens) (UniProt P43405). The note with it: at 0.1 µM.
Assay [11] has the same target. The following applies: at 1 µM.
The target of assay [12] is T1, Tyrosine-protein kinase Tec (Homo sapiens) (UniProt P42680).
T1 sequence (whole entry): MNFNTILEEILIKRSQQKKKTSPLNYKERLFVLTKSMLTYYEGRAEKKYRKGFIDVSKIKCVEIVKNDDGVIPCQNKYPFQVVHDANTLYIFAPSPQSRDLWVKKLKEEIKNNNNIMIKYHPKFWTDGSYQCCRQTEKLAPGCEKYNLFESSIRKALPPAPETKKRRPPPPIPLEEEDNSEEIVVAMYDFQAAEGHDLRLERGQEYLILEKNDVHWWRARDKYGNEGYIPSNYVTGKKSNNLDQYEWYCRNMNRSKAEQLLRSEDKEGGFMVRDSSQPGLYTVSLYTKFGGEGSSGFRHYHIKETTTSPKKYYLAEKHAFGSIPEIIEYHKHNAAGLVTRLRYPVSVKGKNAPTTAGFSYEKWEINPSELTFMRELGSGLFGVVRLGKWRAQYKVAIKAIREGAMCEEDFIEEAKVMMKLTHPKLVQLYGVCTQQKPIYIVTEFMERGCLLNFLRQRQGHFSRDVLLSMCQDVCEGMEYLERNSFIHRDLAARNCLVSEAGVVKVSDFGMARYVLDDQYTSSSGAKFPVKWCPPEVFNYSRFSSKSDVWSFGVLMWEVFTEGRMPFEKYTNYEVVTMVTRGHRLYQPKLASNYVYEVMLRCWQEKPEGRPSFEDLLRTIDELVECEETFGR
The note with it: at 0.1 µM.

Assay [13] addresses T1, Tyrosine-protein kinase Tec (Homo sapiens). The note with it: at 1 µM.
The target in assay [14] is Angiopoietin-1 receptor (Homo sapiens) (UniProt Q02763). The note with it: at 0.1 µM.
For assay [15] the target is unchanged. The note with it: at 1 µM.
For assay [16], the target named is T2, Non-receptor tyrosine-protein kinase TNK1 (Homo sapiens) (UniProt Q13470).
T2 sequence (whole entry): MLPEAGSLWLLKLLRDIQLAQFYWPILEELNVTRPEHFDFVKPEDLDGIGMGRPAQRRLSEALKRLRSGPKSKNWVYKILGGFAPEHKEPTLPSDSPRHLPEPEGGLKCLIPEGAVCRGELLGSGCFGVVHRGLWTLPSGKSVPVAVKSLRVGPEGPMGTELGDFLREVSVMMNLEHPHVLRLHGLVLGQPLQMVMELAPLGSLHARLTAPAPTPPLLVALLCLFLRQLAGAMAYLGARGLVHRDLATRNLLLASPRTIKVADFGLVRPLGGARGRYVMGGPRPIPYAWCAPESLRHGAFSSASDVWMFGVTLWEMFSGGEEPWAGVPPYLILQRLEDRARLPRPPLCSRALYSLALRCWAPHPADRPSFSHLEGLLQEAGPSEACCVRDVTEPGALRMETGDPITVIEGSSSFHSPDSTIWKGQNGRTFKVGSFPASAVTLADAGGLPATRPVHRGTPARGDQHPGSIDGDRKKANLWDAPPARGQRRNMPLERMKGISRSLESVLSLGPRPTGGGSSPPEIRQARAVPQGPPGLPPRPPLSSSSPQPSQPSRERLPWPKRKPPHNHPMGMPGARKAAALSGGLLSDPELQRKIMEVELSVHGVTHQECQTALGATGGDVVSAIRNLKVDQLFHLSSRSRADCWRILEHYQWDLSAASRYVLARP
The note with it: at 0.1 µM.

Assay [17] has as its target T2, Non-receptor tyrosine-protein kinase TNK1 (Homo sapiens). The note with it: at 1 µM.
Assay [18] concerns the target Activated CDC42 kinase 1 (Homo sapiens) (UniProt Q07912). The note with it: at 0.1 µM.
The target is the same in assay [19]. The following applies: at 1 µM.
Assay [20] deals with High affinity nerve growth factor receptor (Homo sapiens) (UniProt P04629). The note with it: at 0.1 µM.
Chain of High affinity nerve growth factor receptor (Homo sapiens) (P04629 33-796 limits assumed): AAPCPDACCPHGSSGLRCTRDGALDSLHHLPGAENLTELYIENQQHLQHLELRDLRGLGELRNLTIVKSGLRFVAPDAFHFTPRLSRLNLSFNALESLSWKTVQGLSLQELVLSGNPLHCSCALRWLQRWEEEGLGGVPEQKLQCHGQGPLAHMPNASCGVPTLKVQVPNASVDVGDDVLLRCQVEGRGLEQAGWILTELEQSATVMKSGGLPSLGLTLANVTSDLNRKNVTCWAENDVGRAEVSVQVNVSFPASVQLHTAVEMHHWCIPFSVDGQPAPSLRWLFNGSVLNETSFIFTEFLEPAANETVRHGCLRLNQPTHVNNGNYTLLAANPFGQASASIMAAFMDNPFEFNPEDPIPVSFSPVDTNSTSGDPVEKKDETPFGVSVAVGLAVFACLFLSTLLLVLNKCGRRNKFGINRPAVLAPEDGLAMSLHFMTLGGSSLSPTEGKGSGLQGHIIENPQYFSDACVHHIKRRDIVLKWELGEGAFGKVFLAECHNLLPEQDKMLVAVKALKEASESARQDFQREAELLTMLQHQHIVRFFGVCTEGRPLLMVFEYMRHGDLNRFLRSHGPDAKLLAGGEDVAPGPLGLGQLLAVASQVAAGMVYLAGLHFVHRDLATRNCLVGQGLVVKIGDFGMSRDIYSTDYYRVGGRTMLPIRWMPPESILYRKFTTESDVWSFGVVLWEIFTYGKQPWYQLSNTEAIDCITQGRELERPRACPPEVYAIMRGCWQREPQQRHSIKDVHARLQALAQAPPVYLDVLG

Chain of Proto-oncogene tyrosine-protein kinase ROS (Homo sapiens) (P08922 whole entry): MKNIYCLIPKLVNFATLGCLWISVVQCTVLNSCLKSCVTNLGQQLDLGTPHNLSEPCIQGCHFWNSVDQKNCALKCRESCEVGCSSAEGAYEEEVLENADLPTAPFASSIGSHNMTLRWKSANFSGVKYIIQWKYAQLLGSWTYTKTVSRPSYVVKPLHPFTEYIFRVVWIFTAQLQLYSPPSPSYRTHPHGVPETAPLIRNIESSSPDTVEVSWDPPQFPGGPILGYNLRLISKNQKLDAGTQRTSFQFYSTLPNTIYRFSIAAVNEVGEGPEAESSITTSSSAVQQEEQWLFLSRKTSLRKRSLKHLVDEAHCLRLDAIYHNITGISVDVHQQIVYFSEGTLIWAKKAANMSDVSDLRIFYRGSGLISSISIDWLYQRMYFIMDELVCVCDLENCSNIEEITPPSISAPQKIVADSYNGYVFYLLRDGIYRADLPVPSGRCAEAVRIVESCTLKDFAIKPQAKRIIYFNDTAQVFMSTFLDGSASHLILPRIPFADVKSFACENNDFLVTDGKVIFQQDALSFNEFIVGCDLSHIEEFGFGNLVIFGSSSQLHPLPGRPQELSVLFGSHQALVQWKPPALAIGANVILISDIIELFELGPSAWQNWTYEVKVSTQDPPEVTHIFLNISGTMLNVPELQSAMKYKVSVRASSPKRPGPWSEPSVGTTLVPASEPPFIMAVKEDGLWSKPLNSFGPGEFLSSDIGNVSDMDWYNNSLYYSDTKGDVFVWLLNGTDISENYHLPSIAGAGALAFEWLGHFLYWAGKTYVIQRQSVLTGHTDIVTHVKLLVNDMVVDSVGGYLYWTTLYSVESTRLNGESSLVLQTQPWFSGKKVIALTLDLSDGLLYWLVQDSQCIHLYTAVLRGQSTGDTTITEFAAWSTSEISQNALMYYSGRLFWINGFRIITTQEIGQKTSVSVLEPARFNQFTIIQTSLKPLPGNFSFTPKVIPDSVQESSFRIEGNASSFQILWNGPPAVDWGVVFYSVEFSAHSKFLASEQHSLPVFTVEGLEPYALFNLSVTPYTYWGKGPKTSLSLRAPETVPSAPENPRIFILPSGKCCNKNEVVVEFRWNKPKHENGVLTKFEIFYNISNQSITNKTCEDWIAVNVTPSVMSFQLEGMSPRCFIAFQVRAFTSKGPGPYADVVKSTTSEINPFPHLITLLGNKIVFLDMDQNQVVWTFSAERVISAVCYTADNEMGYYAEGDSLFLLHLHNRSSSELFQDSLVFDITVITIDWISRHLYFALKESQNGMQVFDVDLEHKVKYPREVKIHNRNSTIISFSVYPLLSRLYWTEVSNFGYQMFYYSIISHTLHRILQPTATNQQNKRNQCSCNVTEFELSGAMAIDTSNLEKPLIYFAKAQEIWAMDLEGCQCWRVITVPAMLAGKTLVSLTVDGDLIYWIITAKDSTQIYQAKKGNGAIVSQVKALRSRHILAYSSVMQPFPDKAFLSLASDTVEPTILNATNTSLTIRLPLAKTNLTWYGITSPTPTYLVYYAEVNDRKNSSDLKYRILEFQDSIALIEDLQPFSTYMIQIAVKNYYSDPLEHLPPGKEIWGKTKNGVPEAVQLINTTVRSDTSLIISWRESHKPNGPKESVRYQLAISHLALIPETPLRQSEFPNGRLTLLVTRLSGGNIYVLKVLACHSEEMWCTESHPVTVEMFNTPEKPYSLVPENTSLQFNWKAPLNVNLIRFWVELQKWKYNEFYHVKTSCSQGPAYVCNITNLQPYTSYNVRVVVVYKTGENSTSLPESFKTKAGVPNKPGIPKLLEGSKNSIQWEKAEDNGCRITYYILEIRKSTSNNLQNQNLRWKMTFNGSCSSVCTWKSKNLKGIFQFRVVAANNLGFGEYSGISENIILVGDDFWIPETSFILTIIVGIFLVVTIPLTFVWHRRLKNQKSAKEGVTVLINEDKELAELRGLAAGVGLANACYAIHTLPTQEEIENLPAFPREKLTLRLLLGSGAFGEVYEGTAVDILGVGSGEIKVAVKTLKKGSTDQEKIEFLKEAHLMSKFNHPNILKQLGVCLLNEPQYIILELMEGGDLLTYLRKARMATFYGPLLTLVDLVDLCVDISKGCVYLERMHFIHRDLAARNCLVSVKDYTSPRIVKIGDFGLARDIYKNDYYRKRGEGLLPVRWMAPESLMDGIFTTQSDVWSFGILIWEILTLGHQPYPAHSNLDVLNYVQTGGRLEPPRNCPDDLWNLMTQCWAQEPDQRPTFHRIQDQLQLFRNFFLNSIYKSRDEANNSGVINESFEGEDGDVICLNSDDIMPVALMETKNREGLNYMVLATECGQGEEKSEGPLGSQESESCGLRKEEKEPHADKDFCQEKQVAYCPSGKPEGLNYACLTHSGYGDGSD
Chain of Proto-oncogene tyrosine-protein kinase Src (Homo sapiens) (P12931 2-536 limits assumed): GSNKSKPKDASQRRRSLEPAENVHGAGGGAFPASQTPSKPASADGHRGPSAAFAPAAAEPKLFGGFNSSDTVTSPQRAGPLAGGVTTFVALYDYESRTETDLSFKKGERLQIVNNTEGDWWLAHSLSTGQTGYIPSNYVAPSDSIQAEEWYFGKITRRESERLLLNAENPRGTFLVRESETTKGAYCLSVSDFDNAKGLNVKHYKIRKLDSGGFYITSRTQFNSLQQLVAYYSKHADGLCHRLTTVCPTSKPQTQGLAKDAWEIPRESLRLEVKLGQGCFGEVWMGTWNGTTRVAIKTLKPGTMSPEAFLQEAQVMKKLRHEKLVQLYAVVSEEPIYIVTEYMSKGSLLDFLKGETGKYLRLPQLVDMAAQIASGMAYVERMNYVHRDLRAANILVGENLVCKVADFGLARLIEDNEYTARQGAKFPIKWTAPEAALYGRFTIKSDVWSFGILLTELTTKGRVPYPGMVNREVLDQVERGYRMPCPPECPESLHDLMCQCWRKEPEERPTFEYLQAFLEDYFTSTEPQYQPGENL
Chain of Macrophage-stimulating protein receptor (Homo sapiens) (Q04912 25-304 limits assumed): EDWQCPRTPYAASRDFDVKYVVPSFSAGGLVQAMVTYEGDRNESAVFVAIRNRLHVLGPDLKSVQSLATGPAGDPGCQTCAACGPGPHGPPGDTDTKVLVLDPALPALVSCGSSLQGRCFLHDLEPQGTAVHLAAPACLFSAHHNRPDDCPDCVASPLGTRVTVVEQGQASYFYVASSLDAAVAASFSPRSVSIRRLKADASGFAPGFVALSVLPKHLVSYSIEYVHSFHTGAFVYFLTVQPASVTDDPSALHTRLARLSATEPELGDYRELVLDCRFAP
Chain of Macrophage-stimulating protein receptor (Homo sapiens) (Q04912 310-1400 limits assumed): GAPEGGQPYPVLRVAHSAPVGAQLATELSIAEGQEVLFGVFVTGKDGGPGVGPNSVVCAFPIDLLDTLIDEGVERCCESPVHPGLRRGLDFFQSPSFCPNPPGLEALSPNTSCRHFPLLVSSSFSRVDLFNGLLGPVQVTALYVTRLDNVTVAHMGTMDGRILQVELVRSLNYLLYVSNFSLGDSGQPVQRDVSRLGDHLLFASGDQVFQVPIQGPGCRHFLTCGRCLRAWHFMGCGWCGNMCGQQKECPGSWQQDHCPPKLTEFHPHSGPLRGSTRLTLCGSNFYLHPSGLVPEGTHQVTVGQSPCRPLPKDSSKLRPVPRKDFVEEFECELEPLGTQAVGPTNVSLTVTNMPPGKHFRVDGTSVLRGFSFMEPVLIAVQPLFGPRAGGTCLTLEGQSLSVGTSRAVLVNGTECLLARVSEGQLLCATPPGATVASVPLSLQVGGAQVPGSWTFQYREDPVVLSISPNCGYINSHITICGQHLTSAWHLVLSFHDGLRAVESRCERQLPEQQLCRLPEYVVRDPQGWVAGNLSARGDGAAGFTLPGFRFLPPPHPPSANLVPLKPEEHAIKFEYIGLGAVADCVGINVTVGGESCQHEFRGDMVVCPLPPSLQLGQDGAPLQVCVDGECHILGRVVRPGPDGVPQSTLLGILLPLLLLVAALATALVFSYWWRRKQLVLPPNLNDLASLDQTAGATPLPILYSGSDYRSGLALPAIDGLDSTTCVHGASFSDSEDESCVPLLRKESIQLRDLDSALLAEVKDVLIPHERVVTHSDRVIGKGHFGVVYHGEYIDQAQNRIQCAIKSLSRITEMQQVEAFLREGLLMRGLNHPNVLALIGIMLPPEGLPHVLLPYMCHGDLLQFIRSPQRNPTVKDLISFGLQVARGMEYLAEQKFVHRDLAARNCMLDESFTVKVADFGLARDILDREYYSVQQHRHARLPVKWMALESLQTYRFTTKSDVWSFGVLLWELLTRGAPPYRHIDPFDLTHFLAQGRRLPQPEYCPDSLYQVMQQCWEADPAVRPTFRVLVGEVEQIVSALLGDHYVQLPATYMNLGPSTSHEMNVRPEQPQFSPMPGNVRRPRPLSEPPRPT

For the molecule `FC(F)(F)c1cccc(Nc2nccc(-c3cnn4nc(-c5ccccc5)ccc34)n2)c1`, the inhibition in [1] was 9%; in assay [2], 3.97%; in assay [3], 1.8%; in [4], 0.97%; in assay [5], 9.02%; in assay [6], 5.04%. Moreover, the inhibition in [7] is 8.31%; in [8], -0.79%; in assay [9], -0.77%; in [10], -0.05%; in assay [11], -6.97%; in assay [12], -0.76%. For the same molecule, the inhibition in assay [13] came out at 4.7%; in assay [14] it was 0.12%; in assay [15], 4.87%; in assay [16] it was 1.51%; in assay [17] it was 8.59%; in assay [18], 0.76%. Further, the inhibition was 1.15% in [19] and -0.16% in assay [20].

Consider `COc1cccc(-n2cnc3c(N/N=C/c4ccncc4)ncnc32)c1`, for which the inhibition in assay [1] was 32.8%; in [2], 0.89%; in assay [3], 0.14%; in assay [4], -1.03%; in assay [5], 4.38%; in assay [6] it was 12.5%. In addition, the inhibition in assay [7] is 50.4%; in assay [8], 2.47%; in [9], 6.19%; in assay [10], 1.9%; in assay [11] it was -1.09%; in [12], -2.49%. Further, the inhibition in [13] is 5.03%; in [14], -0.9%; in assay [15], 9.67%; in [16], 1.98%; in [17], 19.3%; in assay [18], 0.06%. Further, the inhibition is 3.07% in [19] and -1.67% in [20].

As to `O=C1Nc2ccc(I)cc2C1=Cc1cc(Br)c(O)c(Br)c1`, the inhibition in assay [1] turned out to be 5.79%; in assay [2] it was 8.18%; in assay [3] it was 13.2%; in assay [4], 6.23%; in [5], 8.1%; in [6], 8.18%. Moreover, the inhibition was determined as 14.2% in assay [7]; 2.19% in assay [8]; 27.2% in assay [9]; 1.97% in assay [10]; 1.56% in assay [11]; 7.04% in [12]. Also, the inhibition in assay [13] is 3.72%; in [14], 4.71%; in assay [15], 5.55%; in assay [16], 22.7%; in [17], 84.5%; in assay [18] it was 0.67%. In addition, the inhibition in assay [19] is 3.22%; in assay [20], 2.97%.

For `COc1cccc(/C=N/Nc2ncnc3c2cnn3-c2cccc(OC)c2)c1`, the inhibition worked out at 6.96% in [1]; 0.75% in [2]; 4.77% in assay [3]; 5.15% in assay [4]; 8.27% in assay [5]; 7.02% in assay [6]. In addition, the inhibition in assay [7] was 17.5%; in assay [8], -1.15%; in [9], -3.63%; in assay [10] it was 2.69%; in assay [11] it was 0.04%; in [12], 4.1%. The inhibition in assay [13] amounted to 4.79%; in assay [14], 5.3%; in assay [15] it was 4.37%; in assay [16] it was 0.36%; in [17], 3.79%; in assay [18], 1.06%. The inhibition in assay [19] amounted to 3.32%; in assay [20] it was 1.54%.

On to `NC(=O)c1ccc(Oc2nccc(-c3c(-c4ccc(F)cc4)ncn3C3CCNCC3)n2)cc1`, for which the inhibition in assay [1] worked out at 3.63%; in [2] it was 4.31%; in assay [3], 6.11%; in [4], 9.43%; in [5], 7.5%; in assay [6], 13%. Moreover, the inhibition was 13.6% in assay [7]; -3.65% in assay [8]; -3.42% in assay [9]; -0.16% in [10]; 2.71% in [11]; 8.39% in [12]. The inhibition came to 6.14% in [13]; 5.16% in assay [14]; 6.4% in assay [15]; 4.4% in assay [16]; 4.01% in [17]; 0.55% in [18]. Besides, the inhibition in assay [19] came to 1.67%; in assay [20], 2.53%.

For `CS(=O)(=O)CCNCc1ccc(-c2ccc3ncnc(Nc4ccc(OCc5ccccc5)c(Br)c4)c3c2)o1`, the inhibition in [1] came to 15.1%; in assay [2], 4.89%; in assay [3] it was 6.32%; in [4], 4.46%; in assay [5], 10.1%; in assay [6], 6.71%. The inhibition in assay [7] is 6.55%; in assay [8], -0.64%; in [9], 2.32%; in [10] it was -1.09%; in assay [11], -5.01%; in [12], -2.31%. In addition, the inhibition in [13] is 1.49%; in assay [14] it was 0.77%; in assay [15], 4.68%; in assay [16], 0.59%; in assay [17] it was 14.6%; in assay [18] it was -0.17%. The inhibition stood at 1.61% in [19] and 1.4% in assay [20].

(Values after ChEMBL document CHEMBL1961873, “Compounds: GSK PKIS; Assays: Nanosyn kinase panel” (2012).)
